From PubChem
Only some compounds are listed: those with a hit (about 12% of all), similar ones and a draw of the others.
PLK1 PBD inh – qHTS for Inhibitors of PLK1-PDB (polo-like kinase 1 - polo-box domain): Primary Screen | AID 720504, 2013 | Potency, µM, for the others: max response, negative = inhibition, hits mostly inhibitors | Plk1 PBD binding of FITC phosphopeptide, fluorescence polarization | 360,000 compounds, 2.8% hits; note: potency is the fitted concentration of half-maximal effect; series mostly up to about 57 µM; % is set by controls: 0 for no effect and ±100 for the full control effect; nearly all actives have a fitted effect of over 65% in size
PI5P4Ka inh – qHTS for Inhibitors of phosphatidylinositol 5-phosphate 4-kinase (PI5P4K); PI5P4Kalpha enzyme, ADP-Glo luminescence, 60 min; active compounds read low; max response, %; 330,000 compounds, 1.2% hits; Phosphatidylinositol 5-phosphate 4-kinase type-2 alpha (Homo sapiens), P48426; active = max response of -50% or lower; inconclusive = between -30% and -50%; inactive = -30% or higher; note: value at the top dose of about 77 µM; % is set by controls: 0 for no effect and ±100 for the full control effect
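PI5P4Kalpha ADP-Glo assay; 5 microM ATP final; 60 min RT reaction; HEPES pH 7.4/EGTA/CHAPS, 5% DMSO; controls lacking substrate or enzyme; luminescent end-point.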
HP1b binding inh – HTS for Inhibitors of HP1-beta Chromodomain Interactions with Methylated Histone Tails; Chromobox protein homolog 1 (Homo sapiens), P83916; AlphaScreen HP1-beta / biotin-H3K9me3 peptide binding; Potency, µM (doses to about 114 µM), for the others: at the top dose activity change, negative = inhibition, hits mostly inhibitors; 390,000 compounds, 0.56% hits; AID 540317, 2011; note: potency is the fitted concentration of half-maximal effect; nearly all actives have a fitted effect of over 70% in size
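AlphaScreen: HP1-beta (50 nM) preformed 30 min with biotin-H3(1-18)K9me3 peptide (50 nM) in PBS pH 7.4, 0.01% Tween-20. Compound added for 30 min at RT, then streptavidin donor/nickel chelate acceptor beads (10 ug/mL) for 30 min.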
BAZ2B inh – qHTS Assay for Inhibitors of BAZ2B; Bromodomain adjacent to zinc finger domain protein 2B (Homo sapiens), Q9UIF8; AlphaScreen BAZ2B-H3K14Ac peptide displacement; Potency, µM (series often up to 114 µM), inactives show at the highest dose activity change, negative = inhibition, hits mostly inhibitors; 360,000 compounds, 4.4% hits; note: potency is the fitted concentration of half-maximal effect; % is set by controls: 0 for no effect and ±100 for the full control effect; nearly all actives have a fitted effect of over 60% in size
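In this displacement format the biotinylated H3(5-23) peptide acetylated at Lys14 serves as ligand at 50 nM, with BAZ2B at 50 nM in PBS pH 7.4 containing 0.01% Tween-20. Donor and acceptor beads are 10 ug/mL final.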
JMJD2A Tudor inh – qHTS Assay for Inhibitors of JMJD2A-Tudor Domain. Lysine-specific demethylase 4A (Homo sapiens), O75164. AlphaScreen JMJD2A-Tudor / H3K4me3 peptide binding. Potency, µM (doses to about 114 µM), without a hit: at the top dose activity change, negative = inhibition, hits mostly inhibitors. 390,000 compounds, 4.4% hits. AID 504339, 2011; note: potency is the fitted concentration of half-maximal effect; % is set by controls: 0 for no effect and ±100 for the full control effect; nearly all actives have a fitted effect of over 50% in size
G9a block – qHTS Assay for Inhibitors of Histone Lysine Methyltransferase G9a. 350,000 compounds, 8.8% hits. AID 504332, 2011. G9a H3K9 monomethylation, AlphaScreen, 2 h. Potency, µM (highest dose often 102 µM), inactives show top-dose activity, negative = inhibition, hits mostly inhibitors; note: potency is the fitted concentration of half-maximal effect; % is set by controls: 0 for no effect and ±100 for the full control effect; nearly all actives have a fitted effect of over 75% in size
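Using a bead-based AlphaScreen, monomethylated H3K9 product from 2 h room-temperature reactions (G9a 20 nM, peptide 500 nM, SAM 20 uM) was detected with 0.5 ug/mL rabbit anti-H3K9me1 antibody.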
Starred values were filed as active, the others as inactive; ? = inconclusive; / = not tested or not shown; [ ] = remark or other dose. Unless noted, calls come from the whole dose curve; as a rule, active = well fitted curve in the direction sought with a large enough effect; inconclusive = small, poorly fitted or top-dose-only effect, or another doubt; inactive = no such curve, though single readings can be large; an effect the other way counts as inactive or inconclusive.

SMILES	PLK1 PBD inh	PI5P4Ka inh	HP1b binding inh	BAZ2B inh	JMJD2A Tudor inh	G9a block
CCOC(=O)c1cnc2nc(NCc3cccc(Br)c3)[nH]n2c1=O	/	/	28%	-17%	-19%	?
Cc1ccc(NC(=O)Nc2nnc(SCC(=O)N3CCCCC3)s2)cc1	/	/	43%	-2%	-15%	14%[59 µM]
CCCc1cc(C(=O)Nc2sc(C)c(CC)c2C#N)no1	27µM*	-20	4%	2%	6%	14%[59 µM]
N#C/C(=C/c1ccccc1OCc1ccc(F)cc1)c1ccc(C(=O)O)cc1	?	-16	28%	?	-15%	?
O=C(NNC(=S)Nc1ccccc1Cl)c1ccccc1Br	-10%	4	12%	-14%	-22%	40µM*
c1ccc2nc3c(cc2c1)CCCCC3	3.4µM*	?	7%	-3%	-31%[11.4 µM]	/
COc1ccc(-c2[nH]ncc2CN2CCC(N3CCSCC3)CC2)c(F)c1	15µM*	-5	-8%	-7%	?	?
Cc1ccc(Nc2nc(=O)c3cc([N+](=O)[O-])ccc3s2)cc1	-2%	-18	47%	1%	-1%	25%[59 µM]
CCC(Sc1nc2c(sc3ccccc32)c(=O)n1CCCC(=O)NC1CCCC1)C(=O)Nc1cccc(OC)c1 (stereo not drawn)	/	/	65%	27%	0%	19%[59 µM]
O=C(O)CNc1nc(-c2ccccc2)c2cc([N+](=O)[O-])ccc2n1	-7%	-1	20%	79µM*	-22%	7.9µM*
C[n+]1cc(-c2ccccc2)n2c1CCCCC2	-2%	/	20%	45µM*	-23%	71µM*
COc1ccc2c(c1)NC(c1cc(Cl)cc(Cl)c1O)c1cccn1-2 (stereo not drawn)	-6%	8	26%	-10%	-16%	?
CC(C)c1onc(C(=O)N(C)Cc2ccccc2)c1[N+](=O)[O-]	6%	-5	35%	?	1%	-6%[59 µM]
Cc1ccc(OCCCCCN2CCOCC2)cc1	3%	10	23%	-1%	-2%	23%[59 µM]
CCCOc1ccc(C2C(C(=O)c3ccc(C)o3)=C(O)C(=O)N2CCN2CCOCC2)cc1OC (stereo not drawn)	-13%	0	15%	4%	22µM*	?
CCc1cccc(-n2c(C)nc3c(cnn3-c3ccc(Cl)cc3)c2=O)c1	/	/	21%	/	-14%	-5%[59 µM]
Cc1ccc2c(c1)cc1c(=O)n(Cc3cccc(Cl)c3)nc(C)n12	/	/	43%	1%	9%	13%[59 µM]
COc1cc2c(C(=O)NCc3ccc(C)o3)cn(CC(C)C)c(=O)c2cc1OC	-15%	1	10%	4%[57.1 µM]	-21%	45µM*
O=C(Cc1cn2ccsc2n1)NCc1ccccc1	0%	/	32%	79µM*	-34%	-35%[59 µM]
CC(=O)c1cccc(NC(=O)c2ccc3c(c2)c(C)c(C)n3Cc2ccc(Cl)cc2)c1	/	/	16%	-20%	?	-5%[59 µM]
O=C(O)c1cccc(N2C(=O)c3cccnc3C2=O)c1	-7%	-11	6%	1%	3%	9%[59 µM]
Cc1ccsc1/C=N/n1c(-c2cccnc2)n[nH]c1=S	-16%	/	-5%	-29%	4.5µM*	?
O=C(Nc1ccc(N2CCCC2)c(Cl)c1)c1cccnc1	-3%	-16	1%	5%	-31%	8.9µM*
OCC[C@@H]1C[C@H](O)[C@@H](O)[C@@]2(CCCc3ccccc3O2)O1	-12%	0	45%	-18%	-21%	28µM*
CCN(CC)CCN1c2ccccc2Sc2ccc3ccccc3c21	-20%	0	50%	?	?	50µM*
SMILES	PLK1 PBD inh	PI5P4Ka inh	HP1b binding inh	BAZ2B inh	JMJD2A Tudor inh	G9a block
COc1ccc(/C=C2\C(=O)ON=C2c2ccccc2)cc1OC	3µM*	-62*	46%	2%	-11%	?
Cc1nnc(C)n1/N=C/c1c(O)ccc2ccccc12	?	10	37%	?	8.9µM*	7%[2.33 µM]
O=C(N/N=C/c1ccoc1)c1ccccc1O	-7%	?	3%	?	-19%	-5%
O=S(=O)(N/N=C1/CC(c2ccccc2)Oc2ccccc21)c1ccccc1 (stereo not drawn)	-5%	-2	6%	/	-21%	/
COc1ccc(-n2c(C)cc(/C=C3\C(=N)N4N=C(CC(=O)N5CCOCC5)SC4=NC3=O)c2C)cc1	-15%	-10	16%	45µM*	-34%	-5%[0.0925 µM]
COc1ccc(N2CCOCC2)c(NC(=O)c2ccc(Br)o2)c1	2%	4	13%	?	-10%	?
Nc1ccc(S(=O)(=O)O)cn1	-6%	3	25%	3%	-20%	?
COc1cc(/C(C)=N/N2CCN(Cc3ccc(C)cc3)CC2)ccc1O	-13%	-1	8%	0%	-23%	10%[0.501 µM]
COC(=O)CSC1=C(C#N)C(c2ccccc2F)CC(=O)N1 (stereo not drawn)	-17%	-4	28%	-2%	-6%	?
COc1ccccc1OCCOCCN1CCCC1	3%	0	?	-26%	50µM*	25µM*
COc1ccc(C/C(C)=N/NC(=S)Nc2ccccc2F)cc1	?	-6	?	-6%	?	?
CCOc1ccc(NC(=O)/C(C=Nc2ccccc2)=C(\C)O)cc1	?	4	-15%	-15%	?	45µM*
COc1ccccc1N1N=C(c2ccc([N+](=O)[O-])cc2)CC1c1ccccc1 (stereo not drawn)	15%	9	?	11µM*	32µM*	22%[0.501 µM]
O=[N+]([O-])c1cccc(Cl)c1CSc1ccccn1	-18%	-3	50%	?	-5%	45µM*
CC1O[C@@H]2O[C@](O[C@H](C)CC[C@@H](C)O)(c3ccccc3)O[C@@H]2C[C@H]1O (stereo partly drawn)	-13%	-3	18%	2%	-8%	3%[2.33 µM]
CC(=O)N(C(C)=O)N1C(=O)/C(=C/c2ccc(Cl)cc2)SC1=S	5.3µM*	-17	10µM*	28µM*	11µM*	14µM*
